Measured values taken from ChEMBL document CHEMBL4513216, “Probing the Open Global Health Chemical Diversity Library for Multistage-Active Starting Points for Next-Generation Antimalarials” (ACS Infect Dis, 2020).
The campaign covered roughly 69,000 compounds. About 8,600 (12%) showed an effect of 50% or more. The sample holds strong results, similar compounds and a random draw of the others, so the mix is not that of the screen.

The compounds below were run on Plasmodium berghei (assay: Screen against P. berghei liver stage (PbLuc), transformed with Luciferase, at 10uM). Conditions: tested at 10 uM.
Type: functional, HepG2

Row | SMILES | INHIBITION [%]
1 | c1ccc(C[C@H]2CN(C3CCOCC3)CC[C@H]2OCC2CC2)cc1 | -54.1
2 | O=C(CN1CCCC(c2ccn[nH]2)C1)N1CCCc2ccccc21 (centres undefined) | 21.8
3 | CC(=O)NCCc1cc2nc(-c3ccncc3)ccn2n1 | 14.105
4 | CC1CCN(S(=O)(=O)N2CCCN(CC3CCCO3)CC2)CC1 (centres undefined) | 38
5 | CNc1nc(C2CCCCN2C(=O)C(C)(C)OC)nc2c1CN(C)CC2 (centres undefined) | 38.2
6 | CSc1ccc2cc(CN(C)CCc3cn[nH]c3)c(=O)[nH]c2c1 | 20.8
7 | Cc1nsc(N2CCN(C(=O)Nc3ccc4[nH]ccc4c3)CC2)n1 | 25.5
8 | Cc1nc(CN(C)CC2CCCN(CCc3ccc(Cl)cc3)C2)no1 (centres undefined) | 40.8
9 | CCN(C(=O)CN1CCCN(c2nc(C)ns2)CC1)C1CC1 | 68.5
10 | COc1ccccc1CC(=O)N1CCC(OCc2cccnc2)CC1 | -37.2
11 | O=C(NCCO)c1sc2ncccc2c1C1CN(C2CCCC2)CCO1 (centres undefined) | -10.4
12 | Cc1nnc(NC(=O)NCc2ccoc2)s1 | -19.9
13 | CS(=O)(=O)Cc1ccc(C(=O)N2CCCC(n3cncn3)C2)o1 (centres undefined) | 25.8
14 | CCc1nnc2n1CCN(C(=O)CCc1ccc3c(c1)OCO3)C2 | 37.4
15 | NC(=O)Cn1c(CO)cnc1SCc1ccccc1Cl | -4.01
16 | CC(Cn1cccn1)Nc1cnc2ccccc2n1 (centres undefined) | 24.2
17 | Cc1csc(CN2CCC[C@]3(C[C@H](Oc4ccccn4)CO3)C2)n1 | 35.1
18 | CCS(=O)(=O)N1Cc2c(Cn3cccc3)nn(C(C)C)c2C1 | 12.1
19 | c1cnc(N2CCCC(c3csc(Nc4cnccn4)n3)C2)nc1 (centres undefined) | 61.3
20 | CC(C)CS(=O)(=O)NC(=O)c1ccc2c(c1)ncn2C | -57.9
21 | CC1(c2nccs2)CCN(C(=O)CCN2CCOCC2)CC1 | 23.3
22 | Cc1nn(C)cc1-c1ccnc(N2CCSCC2)n1 | 47.2
23 | CCNC(=O)c1ccc2c(c1)nc1n2CCN(Cc2ccco2)C1 | -9.48
24 | Cc1ccc(C2(O)CCN(C(=O)c3sccc3S(N)(=O)=O)CC2)nc1 | -11.3
25 | CC(NC(=O)CCn1cccn1)c1ccc2c(c1)OCCO2 (centres undefined) | 22.3
26 | Cc1c(Cl)c(C(=O)NC(C)CN2CCOCC2)nn1C (centres undefined) | 54.9
27 | Cc1nc(CN2CCCC(NCc3ccc(C(N)=O)cc3)C2)no1 (centres undefined) | 11.2

Row | SMILES | INHIBITION [%]
28 | Cc1ccc(C(=O)N2CCCCC2c2[nH]ncc2S(C)(=O)=O)cn1 (centres undefined) | 24.8
29 | CC(C)c1cc(C(=O)N2CCOC3(CCCC3)C2)no1 | 50.4
30 | CCO[C@@H]1CO[C@@]2(CCCN(S(=O)(=O)c3cccnc3)C2)C1 | 30.7
31 | Cc1nc(C(C)Nc2nc3c(s2)c(C)nn3C)n[nH]1 (centres undefined) | 52.1
32 | COCCN(Cc1ccccn1)Cc1sccc1C | 15.2
33 | CCN(CC)c1ccc(CNC(=O)c2cccc(C)n2)cn1 | 16.2
34 | O=C(c1ccccc1Cl)N1CCN(CCc2ccccn2)CC1 | 30
35 | CNC(=O)C1CCN(c2nccc(CCC(F)(F)F)n2)C1 (centres undefined) | 50.1
36 | Cc1cccc(CN2CCN(Cc3ccccc3)CC(O)C2)n1 (centres undefined) | 16.8
37 | COc1cccc(CCC2CCCN(C(=O)c3ccc(=O)n(C)n3)C2)c1 (centres undefined) | 40.5
38 | Cc1cc(-c2cnc(N3CCNC(=O)C3)nc2-c2cccnc2C)on1 | 39.2
39 | Cc1cnn(CC(C)NCc2csc(-c3cnn(C)c3)n2)c1 (centres undefined) | 47.1
40 | CC(C)N(C)Cc1nnn2c1CN(Cc1cccnc1)CCC2 | -50.9
41 | O=C(NCCn1ccc(-c2ccncc2)n1)C1CC1 | 52.6
42 | CCO[C@H]1CC[C@H]2[C@H]1OCCN2C(=O)c1nn(C)c2ccccc12 | 67.3
43 | CCN1CC2(CC1=O)CN(C(=O)N(C)C)CCN(S(C)(=O)=O)C2 (centres undefined) | 31.9
44 | Cc1cc(CN(Cc2cccnc2)CC2CCCO2)on1 (centres undefined) | 48.2
45 | Cc1ccc(CN2CCN(Cc3cc(C)n[nH]3)CC2CCO)cc1 (centres undefined) | -0.529
46 | Cc1nc(C(=O)N2CCC(c3cc(CCO)n(C)n3)C2)co1 (centres undefined) | 19.3
47 | CCc1cnc(CN(C(C)=O)C2CCN(CC3(O)CCCCC3)C2)o1 (centres undefined) | 5.9
48 | CCOCC(=O)N1CC[C@H]2O[C@@H](C)C[C@H]2C1 | 5.44
49 | O=C([C@H]1C[C@H]2OCC[C@H]2N(Cc2ccoc2)C1)N1CCCO1 | 19.4
50 | Cc1ccc(O[C@@H]2C[C@H]3CN(Cc4nccn4C)CCN3C2)cc1 | -15.7
51 | CC(C)C(c1cccnc1)N(C)C(=O)Cc1c(F)cccc1F (centres undefined) | 41.8
52 | CC(C)c1cc(CN2CCNCC2)no1 | 30.8
53 | COCCCNC1N=C(n2nc(C)cc2C)Nc2sc3c(c21)CCCC3 (centres undefined) | 88.8
54 | Clc1ccc(-c2ccc(C3CNCCO3)nc2)cc1 (centres undefined) | 94.6
